# The whole screen tested about 420,000 compounds, of which about 50,000 (12%) were called active. Not shown: some 26% with an inconclusive outcome. What follows is part of a selection rich in actives, with near analogues and random picks from the rest. Values without a mark were called inactive. The call rests on the fitted dose curve; in most records, active means well fitted inhibition curve with a large enough effect; inconclusive means small, poorly fitted or top-dose-only effect; inactive means flat fitted curve, though single readings scatter.
# Assay: qHTS for Inhibitors of human tyrosyl-DNA phosphodiesterase 1 (TDP1): qHTS in cells in presence of CPT; further: nearly all actives have a fitted effect of over 55% in size
# Settings: chicken DT40 Tdp1-/-;hTDP1 cells + 20 nM CPT, ATP luminescence, 48 h; series mostly up to 46.2 µM; activity change, negative = growth inhibition: at the top concentration
# Summary of the method: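 Chicken DT40 Tdp1-/- cells stably complemented with human TDP1 were seeded at 400 cells/well in medium containing 20 nM camptothecin, exposed to pin-transferred compounds, and grown at 37 °C for at least 48 hr. Viability was read as ATP luminescence.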
# On the % scale 0 is the no-effect control and ±100 the full control effect; potency means the concentration at half of the fitted maximal effect.
SMILES,"activity change, negative = growth inhibition",Potency
CCn1ccnc1CN1CCCC(C(=O)c2ccc3c4c(cccc24)CC3)C1 (centres undefined),,7.31 µM (active)
CCNS(=O)(=O)c1ccc(CCC(=O)N2CCN(c3cc(Cl)ccc3C)CC2)cc1,,13 µM (active)
Cc1cccc([C@@H]2[C@@H]3C(=O)N(Cc4ccccc4)C(=O)[C@@H]3[C@]3(Cc4ccc(Cl)cc4)C(=O)N(c4cccc(Cl)c4)C(=O)N23)c1,9.53%,
C[C@H]1CC[C@]2(O[C@@H](CCO)C[C@@H](O)[C@@H]2O)O1,-12.3%,
O=C(Cc1ccccc1)NCc1ccc(F)cc1,-7.47%,
C/C(=N\NC(=O)Cc1ccccc1[N+](=O)[O-])c1cccnc1,-2.49%,
O=C(COC(=O)c1n[nH]c2ccccc12)NCc1ccccc1,-13.9%,
CCOC(=O)C(C)Oc1cccc2c(=O)n(CC(=O)N3CCc4ccccc43)ccc12 (centres undefined),-24.8%,
Cc1noc(C)c1S(=O)(=O)N(C)Cc1ccccc1,-6.12%,
COc1ccc(NC(=O)Cn2cc(C(=O)c3ccncc3)c(=O)c3cc(C)ccc32)cc1Cl,5.62%,
O=C(Nc1ccc(NC(=O)c2ccco2)c(Cl)c1)c1cccc([N+](=O)[O-])c1,-7.2%,
Cc1cccc(-n2ncc(C(=O)N3CCc4ccccc4C3)c2C2CCN(C(=O)OC(C)(C)C)CC2)c1,2.4%,
COc1ccc(S(=O)(=O)N2CCCCC2)cc1Br,0.0514%,
CCCN1CCN(CCCNC(=O)Cn2nc(CC)n3c(cc4occc43)c2=O)CC1,-3.5%,
Cc1nc2ccc(N)nc2nc1C,1.9%,
CCCN(CCC)CC(O)COc1ccccc1C(=O)Nc1ccccc1 (centres undefined),-16.1%,
CCCCCNC(=O)Cc1ccc(OC)cc1,3.59%,
COc1cccc(NC(=O)CSc2nnc(C3CCCCC3)n2N)c1,-9.54%,
Cc1ccc2c(C)c(C(=O)N3CCC(N4CCC(C(=O)NC5CC5)CC4)CC3)oc2c1,-0.225%,
O=C(Cc1ccccc1)Nc1cccc(NC(=O)c2ccccc2)c1,-4.48%,
CCOn1c(SC(C)C)nc2ccccc2c1=O,-7.27%,
O=C(/C=C/c1cccc([N+](=O)[O-])c1)NCCSCc1ccco1,-16.6%,
COC(=O)c1cccc(N2C(=O)C3C4C=CC(CC4)C3C2=O)c1 (centres undefined),5.7%,
Nn1c(SCC(=O)Nc2ccc3c(c2)CCC3)nnc1C1CC1,4.68%,
O=C(c1ccc2c(c1)OCO2)N1CCOCC1,-11.9%,

SMILES,"activity change, negative = growth inhibition",Potency
COc1ccccc1C(=O)NC(=S)Nc1ccccc1N1CCCCC1,-23.6%,
CC(C(=O)N1CCN(c2ccccc2F)CC1)c1ccc([N+](=O)[O-])cc1 (centres undefined),-25.5%,
Cc1nc2c(OCc3ccc(Cl)cc3Cl)cccn2c1N(C)CC1CC1,,16.4 µM (active)
COc1ccc(-c2cc(=O)oc3cc(OC(C)C(=O)NCC4CCC(C(=O)O)CC4)ccc23)cc1 (centres undefined),-18.1%,
COc1ccc(CNC(=O)CSc2n[nH]c(-c3ccc(F)cc3)n2)cc1,-25.8%,
CC1(C)Cc2c(sc(NC(=O)C(=O)N3CCOCC3)c2C#N)CO1,,20.6 µM (active)
CCCN(C(=O)COC(=O)CNS(=O)(=O)c1ccc(NC(C)=O)cc1)C1CCS(=O)(=O)C1 (centres undefined),1.6%,
CC(=O)Nc1ccc(NC(=O)COc2ccc(S(=O)(=O)NC(C)c3ccccc3)cc2)cc1 (centres undefined),-5.71%,
C=CCNC(=O)c1ccc(C)c(Br)c1,25.2%,
CC(C)c1ccc(CC(=O)N2CCC2(C)C(=O)NS(=O)(=O)c2ccc(C(C)(C)C)cc2)cc1 (centres undefined),-11.2%,
COc1ccc(-c2cc(C(F)(F)F)nc(NCc3cccnc3)n2)cc1,-5.03%,
COc1cccc(NC(=O)C/C(C)=N/NC(=O)C2CCCCC2)c1,-21.1%,
CC(C)Nc1nnc(SCC(=O)c2c[nH]c3ccccc23)s1,-18.8%,
O=C(Oc1ccccc1Cl)c1ccc(N2CCOCC2)c([N+](=O)[O-])c1,-13.1%,
Cc1cc(S(=O)(=O)Nc2ccc(C(=O)NCC(c3ccco3)N3CCCC3)cc2)ccc1F (centres undefined),-19.1%,
C/C(=C/c1ccccc1)C(=O)N1CCN(c2ccccc2)CC1,-19.7%,
Cc1ccc(C(=O)Nc2cccc(-c3nc(CNC(=O)c4ccccc4-n4cccn4)c(C)o3)c2)s1,-16.4% [at 9.04 µM],
CC1CCN(C(=O)/C(=C\c2ccccc2)NC(=O)c2ccccc2)CC1,1.54%,
O=C(NCC(=O)N1CCC2(CC1)NCCc1[nH]cnc12)c1ccc(Br)cc1,-15.1%,
Cc1ccc2nc(CNC(=O)c3ccccc3)[nH]c2c1,9.98%,
CCOc1ccc(OCC)c(-c2c(=O)n(OCc3ccc(Cl)cc3)c3ccccc3[n+]2[O-])c1,,7.31 µM (active)
O=C(CN1CCN(Cc2ccccc2)CC1)Nc1ccc(F)c(F)c1,-6.89%,
Cn1c(CCNS(=O)(=O)c2ccc(F)cc2)nnc1SCc1cccnc1,6.59%,
Cc1ccccc1CSCCNC(=O)C1CCN(S(=O)(=O)Cc2ccccc2)CC1,-2.3%,
Cc1ccc(-n2ncc3c(=O)n(Cc4cccc(C(F)(F)F)c4)cnc32)cc1C,0.615%,

SMILES,"activity change, negative = growth inhibition",Potency
C=CCn1c(SCC(=O)NC(=O)Cc2ccccc2)nc2ccccc2c1=O,0.809%,
CCN(CC(=O)NCc1cccs1)C(=O)c1cccc(S(=O)(=O)Nc2ccccc2OC)c1,-1.36%,
Cc1cccc(NC(=O)CN2CCN(C(=O)C3CCN(C(=O)/C=C/c4ccccc4)CC3)CC2)c1C,,16.4 µM (active)
CN(Cc1ccccc1)c1ccc(-c2nc(-c3ccccc3)no2)cc1[N+](=O)[O-],-15.3%,
c1ccc(-c2ccccc2OCCN2CCCCC2)cc1,-24.5%,
O=C(c1cc(C(=O)N2CCN(c3ccc(F)cc3)CC2)cc([N+](=O)[O-])c1)N1CCN(c2ccc(F)cc2)CC1,,8.2 µM (active)
CO/N=C(\C(=O)N[C@@H]1C(=O)N2C(C(=O)O)=C(C[N+]3(C)CCCC3)CS[C@H]12)c1csc(N)n1,-6.89%,
CC(C)N1C(=O)c2ccccc2NC(=O)C1C(=O)NCc1cccs1 (centres undefined),-29.6%,
COCCn1c(C)cc(C(=O)CN2c3cccc4cccc(c34)S2(=O)=O)c1C,9.37%,
Cc1cc(C(=O)NNC(=S)NC(C)c2ccccc2)cs1 (centres undefined),,23.1 µM (active)
C/C=C/C(=O)OCC(=O)Nc1ccc(F)cc1Cl,-15.8%,
CCc1nc2c(OCc3ccc(Cl)cc3Cl)cccn2c1N(C)C(=O)C(C)C,,7.31 µM (active)
Cc1cccc(CSc2nc3ccncc3n2Cc2ccc(C(=O)O)cc2)c1,-0.967%,
Cc1cc(C)cc(NC(=O)c2cccc(NC(=O)C3C4CC5OC(=O)C3C5C4)c2)c1 (centres undefined),-4.86%,
COc1cc(OC)cc(C(=O)Nc2ccc(-c3nc4ccccc4o3)c(O)c2)c1,,18.4 µM (active)
O=C(NC1CCN(Cc2ccccc2)CC1)c1ccccc1F,-25.2%,
COCCNC(=O)c1ccc2nc(Cc3ccc(OC)c(OC)c3)oc2c1,-0.805%,
Cn1c(=O)cc(SCC(=O)N2CCCC2)c2cc(Cl)ccc21,-6%,
COc1cc(C2CC(=O)Oc3cc(OC)c(OC)c(OC)c32)cc(OC)c1OC (centres undefined),-8.15%,
CCc1ccc(-c2nn(-c3ccccc3)cc2CSC(=N)N)cc1,,16.4 µM (active)
COc1cc(NC(=O)CSc2nnc3ccc(-c4ccncc4)nn23)cc(OC)c1,-4.16%,
Cc1cc(NS(=O)(=O)c2ccc(NC(=O)c3ccccc3C)cc2)nc(C)n1,-10.1%,
CSc1ncccc1C(=O)NCC(c1ccco1)N1CCCCC1 (centres undefined),1.81%,
CNN/C(N=Cc1ccc([N+](=O)[O-])s1)=N\S(=O)(=O)c1cc(C)c(Cl)cc1SCc1ccccc1,,1.16 µM (active)
CC(=O)Nc1cncc(-c2ccccc2CO)n1,17.6%,

SMILES,"activity change, negative = growth inhibition",Potency
Cc1cc(C)cc(NS(=O)(=O)Cc2ccccc2)c1,14.9%,
CCCCC1S/C(=N/N=C/c2cccs2)NC1=O (centres undefined),-15.9%,
O=C(OCCN1C(=O)c2ccccc2C1=O)Oc1ccccc1,-3.35%,
Cc1cc(C(=O)N2CCCC2(C)C(=O)O)c(C)o1 (centres undefined),-14.8%,
Cc1cccc(N2CCN(c3ccc(C(N)=O)cc3[N+](=O)[O-])CC2)c1C,5.49%,
O=C(COc1ccc([N+](=O)[O-])cc1Cl)Nc1ccc2[nH]c(=O)[nH]c2c1,-23%,
CC1(C(=O)NCc2cccc3ccccc23)CCN1Cc1ccc(-c2ccccc2)o1 (centres undefined),,23.1 µM (active)
Cc1nn(-c2ccccc2)c(C)c1NC(=O)COc1ccc(Cl)cc1Cl,,16.4 µM (active)
COc1ccc(C(=O)Nc2ccnn2C2CCN(Cc3ccncc3)CC2)cc1,9.74%,
O=c1c2cc(-c3ccccc3)sc2nc2n1N=C(c1cccs1)CS2,,16.4 µM (active)
CCc1nnc(NS(=O)(=O)c2ccc(N=Cc3c(C)[nH]n(-c4ccc(C)cc4)c3=O)cc2)s1,,11.6 µM (active)
CCCCN(CCCC)CCNC(=O)CN1C(=O)COc2ccc(S(=O)(=O)N3CCOCC3)cc21,-27.9%,
CC(C)CCn1c(CN(C)Cc2ccccc2)nc2c1c(=O)n(C)c(=O)n2C,,6.51 µM (active)
Cc1ccc(/C=C2\SC(=S)N(CCC(=O)Nc3ccc(O)cc3)C2=O)cc1,12%,
C/C(=N\Nc1ccccc1)c1cccs1,-0.909%,
CC(C)CNC(=S)NNC(=O)c1nn(C)cc1Cl,0.207%,
C=CCn1c(CSc2nc3ccccc3s2)nnc1SCC(=O)NCc1ccco1,3.96%,
CN(Cc1ccccc1)C(=O)[C@@H]1CCCN1C(=O)[C@@H]1CCCN1C(=O)c1c(F)cccc1F,1.59%,
NC(=O)COC(=O)c1ccc2c(c1)C(=O)N(Cc1ccco1)C2=O,-16.2%,
CC1(C)CC(=O)C=C(Nc2ccccc2)C1,0.431%,
COc1ccc(CCNC(=O)COc2cc(C)cc3oc(=O)c(C)c(C)c23)cc1OC,4.77%,
O=C(CCC(=O)Nc1ccccc1)N/N=C/c1ccccc1F,15.4%,
Cc1ccc(SCC(=O)Nc2ccc3oc(-c4ccccc4C)nc3c2)cc1,-26%,
O=C(CSc1ncnc2c1oc1ccccc12)NC1CCCC1,-20.3%,
